# Measured values: PubChem BioAssay (NCI)
# This is part of a sample that, as a whole, favours compounds with a hit. Of some 83,000 tested, about 20% had one in any assay.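 The endpoint reported here, percent growth, reads 100 for growth as untreated, 0 for no net growth and -100 for all cells dead.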 Calls of active or inactive are those of the source.
# Test system: OVCAR-8 ovarian
# Assay: NCI-60 one-dose screen, 48 h (100 = growth as untreated, 0 = no growth, -100 = all killed)
# Conditions: 10 µM
# Experimental: Growth inhibition of the OVCAR-8 human tumor cell line is measured as a screen for anti-cancer activity. Cells are grown in 96 well plates and exposed to the test compound for 48 hours. Compounds are tested at a single concentration, which is 10^-5 M for most compounds. The reported endpoint is percent growth (GI% or GIPRCNT), where numbers from 0 - 100% represent growth inhibition, and numbers from -100% - 0 represent cell death. For example, a value of 40 represents 60% growth inhibition. A value of 0 means no net growth occurred over the course of the experiment. A value of -40 indicates 40% of cells at the beginning of the experiment died by the end of the experiment. A value of -100 means all cells are dead at the end of the experiment.
# NCI-60 Human Tumor Cell Lines Screen was performed using the standard one-dose NCI protocol, which is described in more detail at https://dtp.cancer.gov/discovery_development/nci-60/default.htm.
# Compounds with GIPRCNT values below 10 were considered active. Activity score was based on GIPRCNT using the following formula: […]
# Score is 0 for GIPRCNT values of 100 or above, 50 for GIPRCNT values of 0, and 100 for GIPRCNT values of -100.
row,Structure (SMILES),growth
1,CC12OOC(C)(OO1)C2CCC(=O)NCCNc1ccnc2cc(Cl)ccc12 (stereo not given),97.6% (inactive)
2,O=C(/C=C/c1ccc(Cl)cc1)c1nc2ccccc2n1Cc1ccc(Br)cc1,66% (inactive)
3,COc1cc2cc(C(=O)N3C[C@@H](CCl)c4c3cc(OC(=O)N3CCN(C)[C@@H]5CSSC[C@@H]53)c3ccccc43)[nH]c2c(OC)c1OC,-3.43% (active)
4,CC1=C(COCCOC(=O)c2ccc(S(=O)(=O)F)cc2)C2=C(C)C3(CC3)[C@@](C)(O)C(=O)C2=C1,-0.659% (active)
5,C=CCN=C([Se])NC(=O)c1ccc2c(c1)OCO2,61.1% (inactive)
6,COc1cc(OC)c(S(=O)(=O)N(CCCl)CCCl)cc1C(=O)/C=C/c1ccc(C)cc1,54.2% (inactive)
7,C=CC[Se]C(=O)c1cncc(C(=O)[Se]CC=C)c1,-87.3% (active)
8,CCOC(=O)C1=C(Nc2ccccc2)C(=O)OC12C(=O)Nc1ccccc12 (stereo not given),105% (inactive)
9,O=C(/C=C/c1ccccc1Cl)c1nc2ccccc2n1Cc1ccc(F)cc1,-66.1% (active)
10,O=C(/C=C/c1ccc(F)cc1)c1nc2ccccc2n1Cc1ccc(F)cc1,2.66% (active)
11,CCC[Se]C(=O)c1ccc(C(=O)[Se]CCC)s1,-51.1% (active)
12,CC[C@]12C=CCN3CC[C@@]4(c5ccc(OC)cc5N(C)[C@H]4[C@@](O)(C(=O)OC)[C@@H]1OC(=O)CCCC[P+](C1CCCCC1)(C1CCCCC1)C1CCCCC1)[C@@H]32,-6.33% (active)
13,COC(=O)C[C@](O)(CCC(C)C)C(=O)O[C@H]1C(OC)=C[C@@]23CCCN2CCc2cc4c(cc2[C@@H]13)OCO4,-38.8% (active)
14,CC(=O)Oc1ccccc1C(=O)NC([Se])=NC1CCCCC1,-56.4% (active)
15,CC[C@]12C=CCN3CC[C@@]4(c5ccc(OC)cc5N(C)[C@H]4[C@@](O)(C(=O)OC)[C@@H]1OC(=O)CCC[P+](C1CCCCC1)(C1CCCCC1)C1CCCCC1)[C@@H]32,1.19% (active)
16,COCCOCCOCCOc1ccc(-n2cc(CCCN(CCNc3ccnc4cc(Cl)ccc34)C(=O)CCC(=O)O[C@@H]3O[C@@H]4OC5(C)CC[C@H]6[C@H](C)CC[C@@H]([C@H]3C)[C@@]46OO5)nn2)cc1,20.9% (inactive)
17,COC(=O)c1ccc(-n2cc(CCCN(CCNc3ccnc4cc(Cl)ccc34)C(=O)CCC(=O)O[C@@H]3O[C@@H]4OC5(C)CC[C@H]6[C@H](C)CC[C@@H]([C@H]3C)[C@@]46OO5)nn2)cc1,20.9% (inactive)
18,O=C(NCCCCC(c1ccc(F)cc1)c1ccc(F)cc1)Nc1ccc([N+](=O)[O-])c(C(F)(F)F)c1,5.42% (active)
19,CC12OOC(C)(OO1)C2CCC(=O)OCCNc1ccnc2cc(Cl)ccc12 (stereo not given),68% (inactive)
20,C[C@H]1[C@H](OC(=O)CCC(=O)Nc2cnccn2)O[C@@H]2OC3(C)CC[C@H]4[C@H](C)CC[C@@H]1[C@@]24OO3,20.7% (inactive)

row,Structure (SMILES),growth
1,CC[C@]12C=CCN3CC[C@@]4(c5ccc(OC)cc5N(C)[C@H]4[C@@](O)(C(=O)OC)[C@@H]1OC(=O)CCCC[P+](c1ccc(C)cc1)(c1ccc(C)cc1)c1ccc(C)cc1)[C@@H]32,-86.6% (active)
2,O=C(/C=C/c1ccc(Cl)cc1Cl)c1nc2ccccc2n1Cc1ccc(Br)cc1,80.6% (inactive)
3,CC(C)N=C([Se])NC(=O)c1ccccc1,-65.2% (active)
4,O=C(/C=C/c1ccc(F)cc1)c1nc2ccccc2n1Cc1ccc(Br)cc1,-1.74% (active)
5,C[C@H]1[C@H](OC(=O)CCC(=O)N(CCCc2cn(-c3ccc(CN4CCOCC4)cc3)nn2)CCNc2ccnc3cc(Cl)ccc23)O[C@@H]2OC3(C)CC[C@H]4[C@H](C)CC[C@@H]1[C@@]24OO3,19.4% (inactive)
6,CC12OOC(C)(OO1)C2CCC(=O)NCCCNc1ccnc2cc(Cl)ccc12 (stereo not given),94.9% (inactive)
7,O=C(/C=C/c1ccccc1)c1nc2ccccc2n1Cc1ccc(Br)cc1,-18.5% (active)
8,CCOP(=O)(OCC)C(NC(C)=O)C(=O)SCCN (stereo not given),109% (inactive)
9,COP(=O)(CC(F)(F)C(F)(F)F)OC,-75.6% (active)
10,C[C@H]1[C@@H](CC(=O)N[C@@H](Cc2coc3ccccc23)B(O)O)O[C@@H]2OC3(C)CC[C@H]4[C@H](C)CC[C@@H]1[C@@]24OO3,-6.75% (active)
11,CC[C@]12C=CCN3CC[C@@]4(c5ccc(OC)cc5N(C)[C@H]4[C@@](O)(C(=O)OC)[C@@H]1OC(=O)CCC[P+](c1ccc(F)cc1)(c1ccc(F)cc1)c1ccc(F)cc1)[C@@H]32,28% (inactive)
12,O=C(/C=C/c1ccc(Cl)cc1Cl)c1nc2ccccc2n1Cc1ccc(F)cc1,56% (inactive)
13,C#CC[Se]C(=O)c1ccc2n[se]nc2c1,74.9% (inactive)
14,CC(C)N=C([Se])NC(=O)c1cccs1,-36.8% (active)
15,O=C([Se]C1C=CCCC1)c1ccc(C(=O)[Se]C2C=CCCC2)s1 (stereo not given),-97.6% (active)
16,O=C(/C=C/c1ccco1)c1nc2ccccc2n1Cc1ccc(Br)cc1,46.7% (inactive)
17,CC[C@]12C=CCN3CC[C@@]4(c5ccc(OC)cc5N(C)[C@H]4[C@@](O)(C(=O)OC)[C@@H]1OC(=O)CCC[P+](c1ccc(C)cc1)(c1ccc(C)cc1)c1ccc(C)cc1)[C@@H]32,-85% (active)
18,C=CC[Se]C(=O)c1ccc(C(=O)[Se]CC=C)s1,-80.5% (active)
19,O=C(/C=C/c1ccc(Cl)cc1)c1nc2ccccc2n1Cc1ccc(F)cc1,17.1% (inactive)
20,CC1=C(CCC=NNC(N)=O)C2=C(C)C3(CC3)[C@@](C)(O)C(=O)C2=C1,-58.7% (active)
